From PubChem BioAssay
The sample as a whole holds a higher share of hits than the screen did.
RE007 growth inh – less growth of the S. pombe RE007 Vpr strain. S. pombe RE007 Vpr strain, BacTiter-Glo ATP luminescence, 24 h. Potency, µM (doses to about 92.2 µM), for inactives: at the top dose activity change, negative = less growth, most hits filed as inhibitors. actives 0.21% (n = 360,000). AID 651644; active means well fitted falling curve with a large enough effect; inconclusive means small, poorly fitted or top-dose-only effect; inactive means no such curve, though single readings can be large or run the other way; further: potency means the concentration at half of the fitted maximal effect; on the % scale 0 is the no-effect control and ±100 the full control effect; nearly all actives have a fitted effect of over 50% in size
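Fission yeast strain RE007, carrying one chromosomally integrated HIV-1 vpr copy, was seeded at OD 0.01 in PMG+AL medium with 23 nL pinned compound. After 24 h at 30 °C and 99% humidity, viability was read by BacTiter-Glo luminescence.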
Tb PYK inh – inhibitors of Trypanosoma brucei pyruvate kinase; TbPYK enzyme, Kinase-Glo Plus ATP luminescence, 45 min; Q57TT1; Potency, µM (top dose mostly 76.8 µM), for inactives: at the highest dose activity, negative = inhibition, hits mostly inhibitors; actives 0.12% (n = 410,000); further: potency means the concentration at half of the fitted maximal effect; on the % scale 0 is the no-effect control and ±100 the full control effect; nearly all actives have a fitted effect of over 50% in size
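Luminescent Kinase-Glo Plus end-point after 45 min room-temperature reaction of T. brucei pyruvate kinase started with 130 uM ADP (final). Buffer TEA 50 mM pH 7.2 with KCl, MgCl2, BSA, Tween-20; titration-based qHTS with fitted concentration-effect curves.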
LmPK inhibitor – LmPK (Leishmania mexicana) enzyme inhibition | purified LmPK, Kinase-Glo ATP luminescence, 1 h | Potency, µM (doses to about 57.5 µM), without a hit: at the highest dose activity change, negative = inhibition, hits mostly inhibitors | actives 0.37% (n = 290,000) | Q27686; further: potency means the concentration at half of the fitted maximal effect; on the % scale 0 is the no-effect control and ±100 the full control effect
Target sequence (Q27686 whole entry, looked up): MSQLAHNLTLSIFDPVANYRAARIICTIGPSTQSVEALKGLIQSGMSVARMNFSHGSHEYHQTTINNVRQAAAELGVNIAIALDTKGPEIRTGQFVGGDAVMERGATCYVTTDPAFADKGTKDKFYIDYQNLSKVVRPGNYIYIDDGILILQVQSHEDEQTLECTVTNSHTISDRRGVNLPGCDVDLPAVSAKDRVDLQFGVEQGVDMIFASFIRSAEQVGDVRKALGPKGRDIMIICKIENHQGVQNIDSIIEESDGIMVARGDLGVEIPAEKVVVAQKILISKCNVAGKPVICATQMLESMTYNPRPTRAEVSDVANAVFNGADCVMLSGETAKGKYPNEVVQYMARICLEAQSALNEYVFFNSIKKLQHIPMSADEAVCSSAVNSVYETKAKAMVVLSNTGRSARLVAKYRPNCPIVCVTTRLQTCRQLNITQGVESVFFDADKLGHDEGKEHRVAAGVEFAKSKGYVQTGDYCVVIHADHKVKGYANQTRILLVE
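qHTS format; LmPK 0.1 nM; substrates PEP 0.5 mM and ADP 0.1 mM. One-hour room-temperature incubation, then coupled luciferase luminescence; 0.5 nM enzyme wells mark activation.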
CHX counter – counter-screen hit for Shiga toxin inhibitors, cycloheximide; max response, %; cell reporter, cycloheximide protein synthesis inhibition counterscreen; actives 12% (n = 300,000); AID 2314; in the data active means max response mostly above about 13%, no sharp cut-off; inactive means mostly below about 14%; further: read at 38.3 µM for the half of the compounds with a filed dose; 0% is about no effect
Shiga toxin inh – inhibitors of Shiga toxin in Vero cells. Vero cells, Shiga toxin protein synthesis inhibition reporter. actives 9.2% (n = 290,000). inhibition, % at 38.7 µM. AID 2315; in the data active means inhibition mostly above about 28%, no sharp cut-off; inactive means mostly below about 43%; further: 0% is about no effect
Giardia FBPA inh – inhibitors of Giardia lamblia fructose-1,6-bisphosphate aldolase | purified Giardia FBPA | Potency, µM (series often up to 59.6 µM), for inactives: top-dose activity, negative = inhibition, most hits filed as inhibitors | actives 0.71% (n = 290,000); further: potency means the concentration at half of the fitted maximal effect; on the % scale 0 is the no-effect control and ±100 the full control effect; nearly all actives have a fitted effect of over 55% in size
Target sequence (A8B2U2 whole entry, looked up): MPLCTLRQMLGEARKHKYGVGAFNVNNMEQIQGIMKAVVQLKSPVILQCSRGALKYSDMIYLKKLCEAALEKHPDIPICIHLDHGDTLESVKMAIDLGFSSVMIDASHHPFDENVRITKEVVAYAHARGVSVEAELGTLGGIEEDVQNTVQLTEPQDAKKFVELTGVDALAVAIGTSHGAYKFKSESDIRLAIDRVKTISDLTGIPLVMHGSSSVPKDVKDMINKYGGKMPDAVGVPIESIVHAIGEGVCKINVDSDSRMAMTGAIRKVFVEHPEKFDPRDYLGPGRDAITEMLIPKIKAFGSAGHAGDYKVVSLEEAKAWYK
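40 nM FBPA preincubated 10 min at RT with compound (up to 57.5 uM final), then substrate plus GAPDH/TPI/NAD/arsenate coupling and diaphorase/resazurin added. Fluorescence read after 20 min at RT, 525/598 nm.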
* hit, by the source's call; ? = inconclusive; nt = not tested or not shown; + = active, no number; ! = a repeat was not active; [ ] = another dose, or the depositor's remark. Unless noted, the call rests on the fitted dose curve; in most records, active means well fitted curve in the direction sought with a large enough effect; inconclusive means small, poorly fitted or top-dose-only effect, or another doubt; inactive means no such curve, though single readings can be large; an effect the other way counts as inactive or inconclusive.

SMILES	RE007 growth inh	Tb PYK inh	LmPK inhibitor	CHX counter	Shiga toxin inh	Giardia FBPA inh
COc1ccc(CCNc2cc(C)nc3c(-c4ccccc4)cnn23)cc1OC	-18.3%	8.3%	0.8%	47.8*	+	-20.2%
Clc1ccccc1-c1nnc(SCc2nc(-c3ccccc3)no2)n1-c1ccccc1	nt	4.0%	nt	nt	nt	nt
Cc1c(Cl)cccc1NC(=O)CCS(=O)(=O)c1cccc2nsnc12	nt	-5.6%	nt	nt	nt	nt
CC1(c2ccc3noc(-c4ccc(F)cc4)c3c2)OCCO1	-7.8%	3.9%	4.5%	18.5*	72.4	-5.7%
CCc1ccc(NC(=S)Nn2cnnc2)cc1	-17.1%	?	-5.4%	11.4	-15.4	-24.6%
N/C(=N\OC(=O)c1ccc2ccccc2c1)c1cccc([N+](=O)[O-])c1	-22.6%	-2.4%	-1.4%	38.5*	+	7.7%
COc1cccc(-c2noc(COc3ccccc3Cl)n2)c1	nt	-4.5%	nt	nt	nt	nt
O=C(Nc1nccs1)c1ccc(CSc2ccccc2)o1	-3.5%	0.9%	-2.9%	58.4*	106.9*	nt
CNc1ccccc1C(=O)OCC(=O)c1ccccc1	-14.1%	0.7%	-7.0%	45.5*	32.6*	-0.9%[12.9 µM]
O=C(/C=C/c1ccco1)Oc1ccc(C(=S)N2CCOCC2)cc1	31.3%	-13.9%	18.3%	34.6*	41.3	-3.7%
Cc1c(C(=O)Nc2ccc(Cl)cc2)c2ccccn2c1CCc1ccncc1	-4.7%	-5.2%	3.0%	27.6*	38.9*	-13.5%
O=c1c2cc3c(cc2nc2sc(Nc4cccc([N+](=O)[O-])c4)nn12)OCO3	nt	-16.1%[15.4 µM]	nt	nt	nt	nt
O=C(/C=C/Nc1ccc(Br)cc1F)c1ccccc1	-14.5%	?	-29.8%	38.1*	40.6*	1.9%
COc1ccc(NC(=O)CSc2nnc(-c3nonc3NC(C)=O)n2C)cc1Cl	nt	3.2%	nt	nt	nt	nt
Cc1nn(Cc2c(F)c(F)c(F)c(F)c2F)c(C)c1NC(=O)c1cccc(COc2ccccc2Cl)c1	-8.0%	-4.4%	-2.3%	68.6*	161.9*	0.8%
O=C(NN=Cc1ccc(Cl)cc1Cl)c1ccccc1	19.3%	-5.5%	nt	nt	nt	nt
Cc1ccc(C(=O)N/N=C\c2ccc(-c3ccc(Cl)c(Cl)c3)o2)cn1	3.1%	-5.9%	2.5%	0.6	7.2	0.5%
Cc1ccc(Nc2nc(CSc3nnnn3C)cs2)cc1	6.2%	-5.7%	2.0%	39.3*	42.3*	-13.0%
O=C(CCC1COc2ccccc2O1)Nc1ccc(Cl)cn1 (configuration not stated)	-5.2%	-2.3%	0.6%	14.4*	31.3*	-5.4%
CC(=O)NC(NC(=S)Nc1ccc(S(N)(=O)=O)cc1)C(Cl)(Cl)Cl (configuration not stated)	1.6%	-2.5%	2.5%	-2.0	16.0	-5.9%
CCCCCCCCCCCCCCOc1ccc(C(=O)O)o1	nt	nt	nt	3.9	11.7	11.2%
O=C(CN1CCCCCC1)Nc1cccc(Br)c1	-12.8%	6.3%	-4.8%	-1.2	-10.9	-15.7%
Cc1cc(C(=O)CSc2nc3ccc(Cl)cc3[nH]2)c(C)n1C	-10.0%	-15.9%	2.8%	8.0	15.7	-20.0%
O=C(CSc1nc2c([nH]c3ccccc32)c(=O)n1-c1ccccc1)Nc1ccc(Cl)c(Cl)c1	nt	-12.0%	nt	nt	nt	nt
O=C(ONc1ccc(N=NC(=O)c2ccccc2O)cc1)c1ccccc1	-10.4%	-13.0%	-20.7%	-2.8	-8.5	-12.2%
SMILES	RE007 growth inh	Tb PYK inh	LmPK inhibitor	CHX counter	Shiga toxin inh	Giardia FBPA inh
CO[C@@H]1COC(=O)CC=C[C@@H](C)[C@@H]2C=C[C@@H](O)[C@@H](COC(=O)C/C=C\[C@H]1C)O2	nt	nt	nt	nt	nt	1.0%[12.9 µM]
Cc1ccccc1C(=O)NCCCc1ccccc1	1.3%	-6.9%	-5.5%	39.1*	139.8*	2.4%
CC1Cc2ccccc2N1C(=O)CN1C(=O)NC(C)(CCc2ccccc2)C1=O (configuration not stated)	-15.7%	-8.2%	4.5%	14.2*	-1.7	nt
CCOc1nc(Nc2ccccc2F)nc(OCC)n1	13.3%	0.5%	-4.4%	20.0*	9.7	-11.2%
CCCCNC(=O)c1cccc(NC(=O)c2nsc3ccccc23)c1	nt	-13.9%	nt	nt	nt	nt
CC(C)C[C@H](NC(=O)[C@H](Cc1ccccc1)C[C@@H](O)[C@H](Cc1ccccc1)NC(=O)OC(C)(C)C)C(=O)N[C@@H](Cc1ccccc1)C(N)=O	nt	nt	nt	5.4	-12.7	6.9%
COc1ccc(C(=O)n2nc(-c3ccco3)nc2NCc2cccs2)cc1	nt	-18.0%	nt	nt	nt	nt
CCc1cc2c(=O)n(-c3ccccc3)c(SCC(N)=O)nc2s1	2.3%	1.4%	-1.8%	13.7	-7.7	-6.8%
Cc1ccnc(N2C(=O)c3ccccc3C2O)c1 (configuration not stated)	?	?	?	38.8*	41.9	-4.6%
C[n+]1cc2c3c(ccc2c2ccc4cc5c(cc4c21)OCO5)OCO3	nt	-15.3%	nt	-15.4	-37.4	6.29µM*!
COc1cc(/C=C(\C#N)C(=O)Nc2cccc(C(=O)O)c2)ccc1OCc1ccc(Cl)cc1	-11.0%	-6.6%	3.8%	52.4*	107.2*	-2.9%
C[C@@H](c1ccccc1)N1C(=O)[C@H]2[C@@H]3[C@H](O)[C@H](O)CC(=O)[C@H]3CC[C@H]2C1=O	nt	nt	nt	nt	nt	-0.4%[12.9 µM]
O=C(c1ccccc1-c1nc(-c2ccccc2)no1)N1CCCC1	15.5%	0.2%	0.8%	22.5*	55.6*	4.2%
Cn1ncc2cc(NC(=S)NC(=O)c3ccccc3)ccc21	4.9%	-1.6%	0.9%	43.1*	85.6*	-9.4%
O=C(Cn1c(=O)c2cc(Cl)ccc2n2nncc12)Nc1ccccc1	nt	4.1%	nt	nt	nt	nt
COc1cccc(OC)c1C(=O)Nc1nc2c(s1)CCc1ccccc1-2	nt	2.9%	nt	nt	nt	nt
O=C(Cc1c(F)cccc1Cl)NC1=NCCS1	-24.2%	3.3%	3.9%	20.2*	2.6	-2.5%
COc1ccc2oc(=O)c(C(=O)Nc3cccc(C)c3)cc2c1	-18.6%	7.7%	3.7%	43.5*	49.1*	1.7%
CCC(C)CC(C)CC(C)C(=O)/C=C(/O)C(C)CC(C)C/C=C/C(C)C(O)C(C)C(O)CC1CCC(C)(C)O1 (configuration not stated)	nt	nt	nt	-14.0	-12.2	5.7%
CN(C)c1ncc2nc(-c3ccc(F)cc3)c(=O)n(C)c2n1	nt	nt	nt	nt	nt	5.4%
CCC1Oc2ccccc2N(CC(=O)N2CCOCC2)C1=O (configuration not stated)	-5.6%	-3.0%	-1.0%	-6.4	-2.9	1.3%
Cc1nc2ccc(NC(=O)Cc3c(F)cccc3Cl)cc2s1	1.5%	2.5%	1.5%	30.9*	52.5*	3.2%
CCc1ccc2[nH]c(C(=O)Nc3ccc4c(c3)OCO4)cc2c1	9.9%	-4.9%	4.8%	19.3*	47.5	-12.8%
COC(=O)[C@@]1(Cc2ccccc2)[C@H]2c3cc(C(=O)N(C)C)n(Cc4cc(F)c(F)c(F)c4)c3C[C@H]2CN1C(=O)c1ccccc1	nt	nt	nt	nt	nt	-5.9%
